Common to all, as to assay: PBM; 200 nM protein, PBS
Holding throughout (details): dsDNA, one strand shown

For test [1], the target named is HOXA2 (Homo sapiens, UniProt O43364 129-215, R185T).
Test [2] concerns the target HOXA2 (Homo sapiens, UniProt O43364 129-215, Y150S).
The target in test [3] is HOXA2 (Homo sapiens, UniProt O43364 129-215).
Test [4] concerns the target HOXA4 (Homo sapiens, UniProt Q00056 201-287, R217L).
Test [5] deals with HOXA4 (Homo sapiens, UniProt Q00056 201-287).
Test [6] deals with HOXB9 (Homo sapiens, UniProt P17482 171-250).
Chain of HOXB9 (Homo sapiens, UniProt P17482 171-250) (P17482 171-250): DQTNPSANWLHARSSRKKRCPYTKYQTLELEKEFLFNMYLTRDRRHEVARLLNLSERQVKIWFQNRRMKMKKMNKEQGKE
The target in test [7] is MSX2 (Homo sapiens, UniProt P35548 130-214).
Chain of MSX2 (Homo sapiens, UniProt P35548 130-214) (P35548 130-214): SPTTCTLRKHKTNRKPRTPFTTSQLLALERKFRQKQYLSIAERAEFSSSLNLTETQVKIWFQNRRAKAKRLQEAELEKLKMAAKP
For test [8], the target named is HOXB9 (Homo sapiens, UniProt P17482 171-250, R186Q).
Chain of HOXB9 (Homo sapiens, UniProt P17482 171-250, R186Q) (P17482 171-250 R186Q): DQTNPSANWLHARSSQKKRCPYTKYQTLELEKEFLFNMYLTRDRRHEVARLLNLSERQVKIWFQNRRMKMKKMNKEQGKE
For test [9], the target named is MSX2 (Homo sapiens, UniProt P35548 130-214, F161Y).
Chain of MSX2 (Homo sapiens, UniProt P35548 130-214, F161Y) (P35548 130-214 F161Y): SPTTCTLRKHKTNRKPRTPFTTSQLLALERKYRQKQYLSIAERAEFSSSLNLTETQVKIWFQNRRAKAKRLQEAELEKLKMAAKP
In test [10] the target is T1, NKX2-6 (Homo sapiens, UniProt A6NCS4 118-204).
T1 sequence: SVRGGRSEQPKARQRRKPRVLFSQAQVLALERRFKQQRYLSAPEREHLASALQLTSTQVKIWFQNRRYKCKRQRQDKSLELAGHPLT

For test [11], the target named is T2, NKX2-6 (Homo sapiens, UniProt A6NCS4 118-204, F151L).
T2 sequence: T1 sequence with F34L

Test [12] addresses T3, NKX2-6 (Homo sapiens, UniProt A6NCS4 118-204, R150C).
T3 sequence: T1 sequence with R33C

For the next test, the target named is HOXB6 (Homo sapiens, UniProt P17509 132-218).
Chain of HOXB6 (P17509 132-218): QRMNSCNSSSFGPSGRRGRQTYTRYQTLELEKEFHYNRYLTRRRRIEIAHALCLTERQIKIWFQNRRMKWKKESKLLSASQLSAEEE

Substitutions are numbered along the chain they refer to.

Chain of HOXA2 (Homo sapiens, UniProt O43364 129-215, R185T) (O43364 129-215 R185T): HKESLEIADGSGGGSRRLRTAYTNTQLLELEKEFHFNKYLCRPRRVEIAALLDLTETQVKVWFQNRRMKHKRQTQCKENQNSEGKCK
Chain of HOXA2 (Homo sapiens, UniProt O43364 129-215) (O43364 129-215): as the sequence (O43364 129-215 R185T) above, with T57R counted along it
Chain of HOXA2 (Homo sapiens, UniProt O43364 129-215, Y150S) (O43364 129-215 Y150S): as the sequence (O43364 129-215 R185T) above, with Y22S, T57R counted along it
Chain of HOXA4 (Homo sapiens, UniProt Q00056 201-287, R217L) (Q00056 201-287 R217L): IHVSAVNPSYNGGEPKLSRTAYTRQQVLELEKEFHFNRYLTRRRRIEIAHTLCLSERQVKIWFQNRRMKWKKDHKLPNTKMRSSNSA
Chain of HOXA4 (Homo sapiens, UniProt Q00056 201-287) (Q00056 201-287): as the sequence (Q00056 201-287 R217L) above, with L17R counted along it

In the case of CTATTCAA, the binding signal was 9.27 upbm affinity estimate (log intensity, higher = more binding, comparable within an allelic series) with HOXA2 [1]; 10.8 upbm affinity estimate (log intensity, higher = more binding, comparable within an allelic series) with HOXA2 [2]; 9.17 upbm affinity estimate (log intensity, higher = more binding, comparable within an allelic series) in the test with HOXA2 [3].

On to AATTGGGC, for which the binding signal with HOXA2 [1] is 9.64 upbm affinity estimate (log intensity, higher = more binding, comparable within an allelic series); with HOXA2 [2], 10.6 upbm affinity estimate (log intensity, higher = more binding, comparable within an allelic series); in the test with HOXA2 [3], 9.35 upbm affinity estimate (log intensity, higher = more binding, comparable within an allelic series).

As for AGATGTAA, the binding signal in the test with HOXA2 [1] was 9.25 upbm affinity estimate (log intensity, higher = more binding, comparable within an allelic series); with HOXA2 [3] it was 9.27 upbm affinity estimate (log intensity, higher = more binding, comparable within an allelic series).

With AAAAATAT, the binding signal in the test with HOXA4 [4] was 10.8 upbm affinity estimate (log intensity, higher = more binding, comparable within an allelic series); in the test with HOXA4 [5], 11.1 upbm affinity estimate (log intensity, higher = more binding, comparable within an allelic series).

With ACTCGTAA, the binding signal was 9.32 upbm affinity estimate (log intensity, higher = more binding, comparable within an allelic series) with HOXA2 [1] and 9.32 upbm affinity estimate (log intensity, higher = more binding, comparable within an allelic series) in the test with HOXA2 [3].

Regarding CATCTACG, the binding signal with HOXA2 [1] is 8.85 upbm affinity estimate (log intensity, higher = more binding, comparable within an allelic series); in the test with HOXA2 [2], 10.7 upbm affinity estimate (log intensity, higher = more binding, comparable within an allelic series); with HOXA2 [3], 9.05 upbm affinity estimate (log intensity, higher = more binding, comparable within an allelic series).

As to ACATTAGC, the binding signal with HOXA4 [4] was 10.8 upbm affinity estimate (log intensity, higher = more binding, comparable within an allelic series).

As for AACTAAAA, the binding signal was 8.87 upbm affinity estimate (log intensity, higher = more binding, comparable within an allelic series) with HOXA2 [1]; 10.6 upbm affinity estimate (log intensity, higher = more binding, comparable within an allelic series) in the test with HOXA2 [2]; 8.87 upbm affinity estimate (log intensity, higher = more binding, comparable within an allelic series) with HOXA2 [3].

On to TAATAGTA, for which the binding signal was 10.9 upbm affinity estimate (log intensity, higher = more binding, comparable within an allelic series) in the test with HOXB9 [6]; 11.7 upbm affinity estimate (log intensity, higher = more binding, comparable within an allelic series) with MSX2 [7]; 10.8 upbm affinity estimate (log intensity, higher = more binding, comparable within an allelic series) with HOXB9 [8]; 11.5 upbm affinity estimate (log intensity, higher = more binding, comparable within an allelic series) with MSX2 [9].

For the sequence AAAAATTG, the binding signal is 8.96 upbm affinity estimate (log intensity, higher = more binding, comparable within an allelic series) in the test with HOXA2 [1] and 8.94 upbm affinity estimate (log intensity, higher = more binding, comparable within an allelic series) with HOXA2 [3].

As for CCTATTTA, the binding signal was 10.4 upbm affinity estimate (log intensity, higher = more binding, comparable within an allelic series) with HOXB9 [6]; 11.2 upbm affinity estimate (log intensity, higher = more binding, comparable within an allelic series) with NKX2-6 [10]; 10.2 upbm affinity estimate (log intensity, higher = more binding, comparable within an allelic series) in the test with HOXB9 [8]; 9.86 upbm affinity estimate (log intensity, higher = more binding, comparable within an allelic series) in the test with NKX2-6 [11].

As for GTTTGCAA, the binding signal in the test with HOXA2 [1] was 8.76 upbm affinity estimate (log intensity, higher = more binding, comparable within an allelic series); with HOXA2 [3], 8.78 upbm affinity estimate (log intensity, higher = more binding, comparable within an allelic series).

As to CATTTTAC, the binding signal with HOXA2 [1] is 8.88 upbm affinity estimate (log intensity, higher = more binding, comparable within an allelic series); with HOXA2 [3], 8.85 upbm affinity estimate (log intensity, higher = more binding, comparable within an allelic series).

Turning to ATAGAAAT, the binding signal in the test with HOXA2 [1] is 9.28 upbm affinity estimate (log intensity, higher = more binding, comparable within an allelic series); with HOXA2 [3] it was 9.2 upbm affinity estimate (log intensity, higher = more binding, comparable within an allelic series).

Take AAATCAGC: the binding signal in the test with HOXA2 [1] was 9.59 upbm affinity estimate (log intensity, higher = more binding, comparable within an allelic series); in the test with HOXA2 [2], 10.7 upbm affinity estimate (log intensity, higher = more binding, comparable within an allelic series); in the test with HOXA2 [3], 9.43 upbm affinity estimate (log intensity, higher = more binding, comparable within an allelic series).

For AGATAGAT, the binding signal was 8.87 upbm affinity estimate (log intensity, higher = more binding, comparable within an allelic series) in the test with HOXA2 [1] and 8.71 upbm affinity estimate (log intensity, higher = more binding, comparable within an allelic series) in the test with HOXA2 [3].

As for ATCATCTG, the binding signal with HOXA2 [1] is 9.25 upbm affinity estimate (log intensity, higher = more binding, comparable within an allelic series); with HOXA2 [2], 10.7 upbm affinity estimate (log intensity, higher = more binding, comparable within an allelic series); with HOXA2 [3], 9.72 upbm affinity estimate (log intensity, higher = more binding, comparable within an allelic series).

In the case of AACTATTG, the binding signal with HOXA2 [1] was 8.83 upbm affinity estimate (log intensity, higher = more binding, comparable within an allelic series); in the test with HOXA2 [3], 8.91 upbm affinity estimate (log intensity, higher = more binding, comparable within an allelic series).

Take ATCAGAAA: the binding signal with HOXA2 [1] was 8.59 upbm affinity estimate (log intensity, higher = more binding, comparable within an allelic series); in the test with HOXA2 [2], 10.6 upbm affinity estimate (log intensity, higher = more binding, comparable within an allelic series); with HOXA2 [3], 8.63 upbm affinity estimate (log intensity, higher = more binding, comparable within an allelic series).

Turning to AAATACCC, the binding signal was 9.06 upbm affinity estimate (log intensity, higher = more binding, comparable within an allelic series) with HOXA2 [1] and 8.99 upbm affinity estimate (log intensity, higher = more binding, comparable within an allelic series) with HOXA2 [3].

Consider AAACATAA, for which the binding signal with HOXA2 [1] is 9.4 upbm affinity estimate (log intensity, higher = more binding, comparable within an allelic series); with HOXA2 [3], 9.53 upbm affinity estimate (log intensity, higher = more binding, comparable within an allelic series).

AATCAATA: the binding signal is 10.5 upbm affinity estimate (log intensity, higher = more binding, comparable within an allelic series) with HOXB9 [6] and 10.4 upbm affinity estimate (log intensity, higher = more binding, comparable within an allelic series) with HOXB9 [8].

Consider ACAATACC, for which, in the test with HOXB9 [6], the binding signal is 9.73 upbm affinity estimate (log intensity, higher = more binding, comparable within an allelic series).

AACCCATT: the binding signal was 10.5 upbm affinity estimate (log intensity, higher = more binding, comparable within an allelic series) with HOXB9 [6] and 10.4 upbm affinity estimate (log intensity, higher = more binding, comparable within an allelic series) in the test with HOXB9 [8].

On to CCCGCACA, for which the binding signal with NKX2-6 [12] was 9.66 upbm affinity estimate (log intensity, higher = more binding, comparable within an allelic series).

For ATATCTTC, the binding signal with HOXB9 [6] was 10 upbm affinity estimate (log intensity, higher = more binding, comparable within an allelic series); with HOXB9 [8] it was 9.91 upbm affinity estimate (log intensity, higher = more binding, comparable within an allelic series).

Take ATGATTTA: the binding signal with HOXB9 [6] is 10.6 upbm affinity estimate (log intensity, higher = more binding, comparable within an allelic series); with HOXB9 [8], 10.4 upbm affinity estimate (log intensity, higher = more binding, comparable within an allelic series).

For AGGCTAAT, the binding signal is 9.89 upbm affinity estimate (log intensity, higher = more binding, comparable within an allelic series) with HOXB9 [6] and 9.92 upbm affinity estimate (log intensity, higher = more binding, comparable within an allelic series) with HOXB9 [8].

Regarding AGGCAGTC, in the test with NKX2-6 [12], the binding signal was 9.73 upbm affinity estimate (log intensity, higher = more binding, comparable within an allelic series).

Take CAGACGCC: the binding signal with NKX2-6 [12] is 9.62 upbm affinity estimate (log intensity, higher = more binding, comparable within an allelic series).

For the sequence ACAGCGGG, the binding signal with NKX2-6 [12] is 9.46 upbm affinity estimate (log intensity, higher = more binding, comparable within an allelic series).

Turning to ATAGATAA, the binding signal is 10.4 upbm affinity estimate (log intensity, higher = more binding, comparable within an allelic series) with HOXB9 [6] and 10.4 upbm affinity estimate (log intensity, higher = more binding, comparable within an allelic series) with HOXB9 [8].

On to AAGTAATC, for which the binding signal with HOXB9 [6] was 9.94 upbm affinity estimate (log intensity, higher = more binding, comparable within an allelic series); with HOXB9 [8], 9.94 upbm affinity estimate (log intensity, higher = more binding, comparable within an allelic series).

On to ATTACGTC, for which the binding signal was 10 upbm affinity estimate (log intensity, higher = more binding, comparable within an allelic series) with HOXB9 [6] and 10.2 upbm affinity estimate (log intensity, higher = more binding, comparable within an allelic series) in the test with HOXB9 [8].

Turning to AATACCAT, the binding signal in the test with HOXB9 [6] is 9.98 upbm affinity estimate (log intensity, higher = more binding, comparable within an allelic series); in the test with HOXB9 [8], 9.96 upbm affinity estimate (log intensity, higher = more binding, comparable within an allelic series); with HOXB6 it was 10.3 upbm affinity estimate (log intensity, higher = more binding, comparable within an allelic series).
